# KB-V1 cytotox = kills drug-selected multidrug resistant KB-V1 cells; 3.4% of 400,000 active; Potency, µM (titrated, usually from 46.1 µM), actives largely listed as cytotoxic; KB-V1 MDR cells viability, CellTiter-Glo, 72 h; note: % is set by controls: 0 for no effect and ±100 for the full control effect; nearly all actives have a fitted effect of over 60% in size
#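 KB-V1 MDR subline cells in DMEM (phenol-red free, 10% FBS) exposed to compounds in qHTS concentration series for 72 h at 37 degrees C. Viability read by CellTiter-Glo luminescence; concentration-effect curves fitted after normalization and correction.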
# SW480 rerep = DNA re-replication induction in SW480 cells | 1.8% of 340,000 active | SW480 DNA re-replication, Hoechst DNA content imaging, 48 h | Potency, µM (highest dose often 46.1 µM), for the others: at the top dose re-replication activation, most hits filed as activators; note: % of control where 0% means no effect; nearly all actives have a fitted effect of over 55% in size
#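 Cells (250 per well) received 23 nL compound or DMSO by pin tool and were kept 48 hr at 37 C, 5% CO2. Nuclei were then stained with Hoechst for 40 min and scanned for DNA content.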
# HT1080NT lethal = kills 2HG-producing HT-1080-NT fibrosarcoma cells; HT-1080-NT fibrosarcoma viability, CellTiter-Glo ATP luminescence, 48 h; Potency, µM (series often up to 46.1 µM), for the others: at the top dose activity, negative = less viability, usual class: cytotoxic; 1.6% of 360,000 active;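 note: NT is the 2HG producing partner of a matched IDH1 knockdown line; 0% = DMSO-treated cells and -100% = media-only wells without cells; nearly all actives have a fitted effect of over 55% in size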
#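 Read-out is CellTiter-Glo luminescence after 10 minutes at room temperature, following 48 hours' compound treatment of HT-1080-NT cells (750 cells/well, RPMI, 5% FBS, 37 degrees C).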
# KB-3-1 cytotox = kills parental KB-3-1 adenocarcinoma cells; KB-3-1 viability, CellTiter-Glo ATP luminescence, 72 h; Potency, µM (series often up to 46.1 µM), most hits filed as cytotoxic; AID 1347075; 1.4% of 400,000 active; note: % is set by controls: 0 for no effect and ±100 for the full control effect; nearly all actives have a fitted effect of over 60% in size
#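 Cytotoxicity in the drug-sensitive parental line KB-3-1 was scored as loss of CellTiter-Glo luminescence following 72 h incubation with compound. Values come from curve fitting of normalized concentration-response data.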
# MCF10A rereplic = DNA re-replication induction in MCF 10a cells | Potency, µM (series often up to 46.1 µM), for inactives: at the highest dose activity, positive = re-replication, most hits filed as activators | MCF 10A DNA re-replication, Hoechst nuclear intensity, 48 h | 2.9% of 350,000 active; note: % of control where 0% means no effect; nearly all actives have a fitted effect of over 50% in size
# HT1080 IDH1KD tx = kills HT-1080 cells with IDH1 knockdown; AID 686971; Potency, µM (titrated, usually from 46.1 µM), inactives show top-dose activity, negative = toxicity, most hits filed as cytotoxic; 2% of 360,000 active; HT-1080 IDH1 knockdown viability, ATP luminescence, 48 h;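 note: 0% = DMSO wells and -100% = cell-free medium wells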
#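 Using the IDH1-knockdown HT-1080 line run in the same batch and compound series as the NT line, viability after 48 h at 37 °C was determined by CellTiter-Glo luminescence and expressed as % activity.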
# * marks the source's active call; other numbers are inactive results; i = inactive; u = inconclusive; x = no result shown; ! = not active in a repeat. Sampled rows, rich in hits. Any-hit rate of the full collection: about 8%. Calls come from the whole dose curve; as a rule, active = well fitted curve in the direction sought with a large enough effect; inconclusive = small, poorly fitted or top-dose-only effect, or another doubt; inactive = no such curve, though single readings can be large; an effect the other way counts as inactive or inconclusive. Potency is the fitted concentration of half-maximal effect.
SMILES,KB-V1 cytotox,SW480 rerep,HT1080NT lethal,KB-3-1 cytotox,MCF10A rereplic,HT1080 IDH1KD tx
Nc1ccc(C23CC4CC(CC(CO)(C4)C2)C3)cc1,i,-22%,1%,i,3%,4%
COc1cc2c(cc1OC)C(=O)N1[C@H]3c4cc(C)ccc4OC[C@@H]3[C@H](c3ccccc3)[C@]1(C)C(=O)N2,u,13µM*,u,u,15µM*,16µM*
CCc1c(C)nc2ncnn2c1N1CCCC(C(=O)NCCc2ccccc2)C1 (centres undefined),13µM*,-3%,2%,u,2%,u
Cc1nn(-c2ccccc2)c2c1N(CCCC(=O)NCc1ccccc1)C(=O)CS2,16µM*,x,x,u,x,x
COc1ccc(C2C3=C(COC3=O)Oc3cc4c(cc32)OCO4)cc1OC (centres undefined),u,5.8µM*,5.8µM*,0.92µM*!,2.3µM*,u
S=C(NCc1ccncc1)Nc1cccc(Cl)c1,u,-5%,1%,i,-1%,-2%
CC(=O)c1ccccc1NC(=O)COc1ccc(N(C)S(=O)(=O)c2ccc(C)c(C)c2)cc1,i,6%,1%,i,21µM*,-10%
CC(C)Oc1ccc(C(=O)/C=C2/C(=O)Nc3ccccc32)cc1,i,u,u,u,u,u
Cc1ccccc1N1CCN(S(=O)(=O)c2nnc(NC(=O)c3ccc(C(C)C)cc3)s2)CC1,i,x,x,i,x,x
Cc1oc(-c2ccc(Cl)cc2)nc1CS(=O)CC(=O)NCCN1CCCCCC1 (centres undefined),i,u,-6%,i,20%,-7%
Cc1c(C(=O)OC/C(O)=C(\C#N)c2nc3ccccc3[nH]2)oc2ccc(Br)cc12,i,2%,0%,i,10%,0%
COc1ccccc1N1CCN(C(=O)c2cc3ccc4ccc(C)[nH]c4c3n2)CC1,u,x,x,i,x,x
C[C@]12c3[nH]c4cc(-c5ccco5)ccc4c3CCN1C(=O)[C@@H](CC(=O)NCC13CC4CC(CC(C4)C1)C3)C[C@@H]2C(=O)N1CCOCC1,23µM*,-3%,u,u,u,18µM*
Cc1cc(C)n2c(Br)c(CSc3nc4ccccc4o3)nc2n1,21µM*,-5%,-5%,i,6%,2%
Cc1cccc(NC(=S)NC2CC3CCCC(C2)N3CC(C)C)c1C (centres undefined),21µM*,11%,6%,i,13%,13%
COc1ccc(N2CC3=C(C2=O)C(c2ccc(O)c(OC)c2)NC(=O)N3C)cc1 (centres undefined),i,x,x,i,x,x
COc1ccc(OCC(=O)OCc2cc(=O)n3cc(C)sc3n2)cc1,i,x,x,i,x,x
CCOc1cc(C)c(C(C)C)cc1S(=O)(=O)N1CC(C)OC(C)C1 (centres undefined),u,12%,-1%,i,2%,-10%
CC(C)COCC(CN(Cc1ccccc1)c1ccccc1)N1CCCC1 (centres undefined),18µM*,1%,16µM*,i,1%,16µM*
COc1cc(N=c2c([N+](=O)[O-])nn(-c3ccc4c(c3)OCCO4)n2O)cc(OC)c1,6.5µM*,u,-19%,u,21µM*,u
CCc1nnc(NC(=O)CSc2ncnc3scc(-c4ccc(C)cc4)c23)s1,6.5µM*,4%,5%,i,u,4%
COc1ccc(CNC(=O)CCc2c(C)nc3c(c2C)c(=O)n(C)c(=O)n3C)cc1,i,x,x,i,x,x
CCn1c(SCC(=O)Nc2ccc(C(C)=O)cc2)nc2nc3c(cc2c1=O)CCCC3,i,2%,6%,i,u,-9%
CC(C)(C)c1ccc(-c2nc3cc(NC(=O)c4cccc(Br)c4)ccc3o2)cc1,u,x,x,i,x,x
c1ccc2c(c1)C1=NCCN1c1ccccc1-2,12µM*,x,u,u,x,16µM*
SMILES,KB-V1 cytotox,SW480 rerep,HT1080NT lethal,KB-3-1 cytotox,MCF10A rereplic,HT1080 IDH1KD tx
Cc1nonc1NC(=O)CSc1nc(C2CCCCC2)nc2ccccc12,i,8.2µM*,-18%,i,u,-14%
COCCCn1c(=N)c(C(=O)NC2CCCC2)cc2c(=O)n3ccccc3nc21,i,x,x,i,x,x
CN1CCC(Oc2ccccc2Sc2ccc(C(F)(F)F)cc2)CC1,i,u,-4%,i,8.2µM*,-5%
COc1ccc(C2Nc3ccccc3C(=O)N2c2cccc3ccccc23)cc1COc1c(C)cccc1C (centres undefined),i,x,x,13µM*,x,x
CC(=O)C[C@H]1c2cc(C(F)(F)F)ccc2S(=O)(=O)N1c1ccccc1,8.2µM*!,-9%,0%,u,-7%,-1%
O=[N+]([O-])c1ccccc1-c1ccc(/C=N/n2cnnc2)o1,u,-1%,5%,i,-6%,-21%
COc1cc(OC)cc(C(=O)Nc2cc(-c3nc4cccnc4s3)ccc2C)c1,i,x,x,i,x,x
CC(=O)c1c(C)[nH]c(C(=O)CSc2nnc(-c3ccccc3)n2Cc2ccc3c(c2)OCO3)c1C,u,u,u,i,u,23µM*
CN1CCN(c2ccc([N+](=O)[O-])cc2C(=O)c2ccc(Br)cc2)CC1,4.1µM*,3.7µM*,13µM*,2.9µM*,u,15µM*
COc1cc(SC)ccc1C(=O)Nc1ccccc1,u,u,-10%,i,1%,u
COc1ccccc1C1CC(=O)Nc2cc3c(cc21)OCCO3 (centres undefined),5.8µM*,2.1µM*,2.2µM*,u,3.7µM*,1.8µM*
CC(C)c1ccc2[nH]c(O)c(N=NC(=O)c3cccc(S(=O)(=O)N4CCCCC4)c3)c2c1,2.3µM*,-2%,6%,u,0%,4%
CCOC(=O)c1[nH]c2ccccc2c1NC(=O)c1cc(OC)cc(OC)c1,8.2µM*,x,x,i,x,x
CN(Cc1ccccc1)C(=S)Nc1ccc(OC(F)F)cc1,15µM*,-5%,13%,i,-3%,10%
COc1ccccc1CNC(=O)c1ccc(-c2ccccc2Cl)o1,i,u,-23%,i,u,-15%
O=C1[C@@H]2Cc3c([nH]c4ccccc34)C(c3cccc(Br)c3)N2C(=O)CN1C1CCN(Cc2ccccc2)CC1 (some centres undefined),i,u,u,u,u,23µM*
CCOc1ccc(-c2cc3nc(C4CCN(C(=O)OC(C)(C)C)CC4)c(C(=O)Nc4cccc(Cl)c4C)cn3n2)cc1,i,x,x,i,x,x
CCOc1ccccc1NC(=O)CSc1nc2ccccc2nc1Cc1ccc(C)cc1,u,x,x,i,x,x
Cc1cccc(NC2=C/C(=N/S(=O)(=O)c3cccs3)c3ccccc3C2=O)c1,u,u,4.6µM*,u,2.9µM*,3.3µM*
